Inconclusive results are not listed. Activity calls are given as the source filed them. Calls follow the shape of the dose curve; as a rule, active = well fitted inhibition curve with a large enough effect; inconclusive = small, poorly fitted or top-dose-only effect; inactive = flat fitted curve, though single readings scatter.

Sequence of Dual specificity protein kinase CLK4 (Homo sapiens) (Q9HAZ1 whole entry, looked up): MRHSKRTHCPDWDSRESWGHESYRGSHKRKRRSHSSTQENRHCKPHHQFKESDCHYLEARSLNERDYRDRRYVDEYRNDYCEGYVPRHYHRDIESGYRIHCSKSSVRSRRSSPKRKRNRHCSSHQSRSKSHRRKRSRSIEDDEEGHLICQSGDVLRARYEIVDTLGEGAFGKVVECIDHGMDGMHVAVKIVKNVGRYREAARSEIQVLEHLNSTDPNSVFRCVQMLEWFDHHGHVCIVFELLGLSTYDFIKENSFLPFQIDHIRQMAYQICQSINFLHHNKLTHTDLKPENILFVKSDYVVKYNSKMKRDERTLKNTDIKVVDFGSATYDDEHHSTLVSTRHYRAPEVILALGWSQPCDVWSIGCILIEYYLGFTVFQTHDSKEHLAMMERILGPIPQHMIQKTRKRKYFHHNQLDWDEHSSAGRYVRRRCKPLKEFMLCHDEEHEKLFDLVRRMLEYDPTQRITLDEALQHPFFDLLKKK

This assay deals with Dual specificity protein kinase CLK4 (Homo sapiens) (UniProt Q9HAZ1). Kind of assay: Confirmation Assay for Inhibitors of CDC-like Kinase 4 (Kinase-Glo Assay). To be noted: recombinant Clk4, Kinase-Glo ATP depletion luminescence; series mostly up to 47.7 µM. The protocol:
NIH Molecular Libraries Probe Production Centers Network [MLPCN] NIH Chemical Genomics Center [NCGC] MLPCN Grant: 1R03MH084827-01 Assay Submitter (PI): Tom Misteli NCGC Assay Overview: Clk4 (Invitrogen, cat# PV3839) was assayed using ATP and the RS repeat peptide (AnaSpec cat # 61722) as substrates. Following the Clk4 reaction, the remaining ATP levels were detected using Promega Kinase-Glo technology wherein the remaining ATP from the kinase reaction is detected using Ultra-Glo luciferase and D-luciferin which generates a bioluminescence signal from the ATP.
NCGC Assay Protocol Summary: Two uL/well of substrate-buffer solution (100 uM RS peptide, 1 uM ATP, 25 mM Tris pH7.5, 10 mM MgCl2, 0.5 mM EGTA, 2.5 mM DTT, 0.01% Triton X-100 final concentration) was dispensed into 1536-well, assay plates (Greiner, solid white medium-binding plates) with Aurora Discovery BioRAPTR Flying Reagent Dispenser (FRD; Beckton-Dickenson). Using a Kalypsys pin tool equipped with a 1536-pin tool, 23 nL of compound solution was transferred to the assay plate. One uL/ well Clk4-buffer solution (25 nM Clk4, 25 mM Tris pH 7.5, 10 mM MgCl2, 0.5 mM EGTA, 2.5 mM DTT, 0.01% Triton X-100, final concentrations) was then added using the FRD yielding a total kinase reaction volume of 3 uL/ well. After 4.5 hours of room temperature incubation, 3 uL Kinase-Glo reagent was added for a final assay volume of 6 uL/ well. Luminescence was detected with the ViewLux plate reader (Perkin Elmer, Waltham, MA) after 5 min incubation using a 5 second exposure time and 2x binning.
As for `Cn1cnc(CCNc2ncnc3ccc(-c4ccc5c(c4)OCO5)cc23)c1`, the Potency is 232 nM (active). Turning to `NCCNc1ncnc2ccc(-c3ccc4c(c3)OCO4)cc12`, the Potency was 73.3 nM (active). The same measure for `Fc1cccc(CNc2ncnc3ccc(-c4ccccc4Cl)cc23)c1`: 11200 nM (active); for `Cc1cccc(CNc2ncnc3ccc(-c4ccc5c(c4)OCO5)cc23)c1`: 112 nM (active); for `Cc1ccc(CNc2ncnc3cc(-c4ccc5c(c4)OCO5)ccc23)o1`: 5980 nM (active). As for `Fc1cccc(CNc2ncnc3ccc(-c4cccnc4)cc23)c1`, the Potency is 3980 nM (active). Consider `c1nc(NCc2ccoc2)c2cc(-c3ccc4c(c3)OCO4)ccc2n1`, for which the Potency is 37.7 nM (active). As for `Cc1cccc(CNc2ncnc3ccc(-c4ccc5c(ccn5C)c4)cc23)c1`, the figure is 39800 nM (active); as for `c1csc(CCNc2ncnc3ccc(-c4ccc5c(c4)OCO5)cc23)c1`, 46.3 nM (active).

Take `c1csc(CNc2ncnc3ccc(-c4ccoc4)cc23)c1`: the Potency was 184 nM (active). With `Cc1cccc(CNc2ncnc3ccc(-c4cccc(Cl)c4)cc23)c1`, the Potency is 14100 nM (active). The same measure for `CCOC(=O)c1ccc(-c2ccc3ncnc(NCc4ncc[nH]4)c3c2)o1`: 582 nM (active). The same measure for `CC(c1ccco1)N(C)c1ncnc2ccc(-c3ccc4c(c3)OCO4)cc12` (stereo not given): 67.1 nM (active). The same measure for `CN(Cc1nccs1)c1ncnc2ccc(-c3ccc4c(c3)OCO4)cc12`: 37.7 nM (active); for `c1csc(CNc2ncnc3cc(-c4ccc5c(c4)OCO5)ccc23)c1`: 11900 nM (active).

Regarding `Cc1csc(CNc2ncnc3ccc(-c4ccc5c(c4)OCO5)cc23)c1`, the Potency was 141 nM (active). As for `Cc1nc(CSc2ncnc3ccc(-c4ccc5c(c4)OCO5)cc23)cs1`, the figure is 184 nM (active); as for `CCn1cnc(CCN(C)c2ncnc3ccc(-c4ccc5c(c4)OCO5)cc23)c1`, 1300 nM (active); as for `CN(Cc1cncn1C)c1ncnc2ccc(-c3ccc4c(c3)OCO4)cc12`, 292 nM (active). As for `c1nc(NCc2ccc3c(c2)OCO3)c2cc(-c3ccoc3)ccc2n1`, the figure is 631 nM (active); as for `COc1cccc(-c2ccc3ncnc(NCc4cc(C)cs4)c3c2)c1`, 794 nM (active); as for `c1csc(CNc2ncnc3ccc(-c4ccc5c(c4)OCO5)cc23)c1`, 45.8 nM (active). As for `Cc1cccc(-c2ccc3ncnc(NCc4cc(C)cs4)c3c2)c1`, the figure is 14100 nM (active); as for `c1csc(CNc2ncnc3ccc(-c4ccc5c(c4)OCCO5)cc23)c1`, 112 nM (active). For `Cc1ccc(CNc2ncnc3ccc(-c4ccoc4C)cc23)o1`, the Potency was 368 nM (active). As for `Cc1occc1-c1ccc2ncnc(NCCc3cnc[nH]3)c2c1`, the figure is 519 nM (active). The same measure for `Cc1nc(CNc2ncnc3ccc(-c4oc(-c5ccccc5)nc4C)cc23)cs1`: 2320 nM (active); for `Cc1csc(CNc2ncnc3cc(-c4ccc5c(c4)OCO5)ccc23)n1`: 8440 nM (active); for `CCOC(=O)c1ccoc1-c1ccc2ncnc(NCc3ccc(C)o3)c2c1`: 5820 nM (active). As for `Cc1occc1CNc1ncnc2ccc(-c3ccc4c(c3)OCO4)cc12`, the figure is 47.5 nM (active). On to `Cc1cccc(CNc2ncnc3ccc(-c4cccc(C)c4)cc23)c1`, for which the Potency is 8910 nM (active).

Consider `Cc1nc(CNc2ncnc3ccc(-c4ccoc4)cc23)cs1`, for which the Potency was 232 nM (active). As for `CCOC(=O)c1ccc(-c2ccc3ncnc(NCc4cccs4)c3c2)o1`, the figure is 116 nM (active); as for `Cn1cncc1CNc1ncnc2ccc(-c3ccc4c(c3)OCO4)cc12`, 75.2 nM (active).

Turning to `Fc1c(-c2ccc3ncnc(NCc4cccs4)c3c2)ccc2c1OCO2`, the Potency was 65.4 nM (active). As for `CN(C)CCNc1ncnc2ccc(-c3ccc4c(c3)OCO4)cc12`, the figure is 463 nM (active); as for `FC1(F)Oc2ccc(-c3ccc4ncnc(NCc5cccs5)c4c3)cc2O1`, 18400 nM (active); as for `c1c[nH]c(CNc2ncnc3ccc(-c4ccoc4)cc23)n1`, 2920 nM (active). With `CCOC(=O)c1ccc(-c2ccc3ncnc(NCc4csc(C)n4)c3c2)o1`, the Potency was 654 nM (active). In the case of `Cc1csc(CNc2ncnc3ccc(-c4ccoc4)cc23)c1`, the Potency is 355 nM (active).

Values taken from PubChem BioAssay AID1970 (National Center for Advancing Translational Sciences (NCATS), 2009).
